Source: PubChem BioAssay (NCI)
About 79,000 compounds went through this panel and 15% of them were active in at least one assay; those are over-represented in the sample as a whole. Calls of active or inactive are those of the source. Rule as the data show it: active = growth inhibition above about 70%; inactive = the rest. Where a SMILES comes first, the peptide text is derived from it. [ ]: non-standard residue; d: D form. The star is where a group is joined. Cbz = O=C(OCc1ccccc1)*; Dha = C=C(N)C(=O)O

Tests used:
[1] = NCI Yeast Anticancer Drug Screen. Data for the rad50 strain (AID 155);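 also: 0% = growth of vehicle-only cultures of the same strain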; conditions: S. cerevisiae rad50 strain growth inhibition; at 50.0 µM; active compounds read high
In short: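 A DNA repair-deficient yeast mutant serves as the test organism; compound-induced growth inhibition is calculated against vehicle-treated cells.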

[2] = NCI Yeast Anticancer Drug Screen. Data for the mec2-1 strain (AID 157); conditions: S. cerevisiae mec2-1 strain, at 50.0 µM, active compounds read high
In short: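 Readout is yeast growth inhibition, normalised to vehicle-treated controls, in the mec2-1 strain exposed to compound.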

[3] = NCI Yeast Anticancer Drug Screen. Data for the sgs1 mgt1 strain (AID 161);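 also: 0% = growth of cultures given vehicle only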; conditions: S. cerevisiae sgs1 mgt1 strain, at 50.0 µM, active compounds read high
In short: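 Yeast cells carrying a defined DNA-repair defect were exposed to test compounds. Growth inhibition was measured relative to vehicle-treated controls.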

[4] = NCI Yeast Anticancer Drug Screen. Data for the cln2 rad14 strain (AID 165);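 also: 0% = growth equal to vehicle treated cultures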; conditions: S. cerevisiae cln2 rad14 strain, at 50.0 µM, active compounds read high
In short: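 Relative to vehicle controls, growth inhibition of compound-treated cln2 rad14 yeast was recorded.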

[5] = NCI Yeast Anticancer Drug Screen. Data for the bub3 strain (AID 167); conditions: S. cerevisiae bub3 mutant strain, at 50.0 µM, active compounds read high
In short: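 Inhibition values come from growth of compound-treated mutant yeast normalised to vehicle-treated controls.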

[6] = NCI Yeast Anticancer Drug Screen. Data for the mlh1 rad18 strain (AID 175); conditions: S. cerevisiae mlh1 rad18 strain growth inhibition; at 50.0 µM; active compounds read high
In short: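 Test agents were incubated with a yeast strain of defined genotype (DNA damage repair defect). Inhibition of growth was derived by comparison with vehicle-exposed cultures.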

Measured: growth inhibition

CC(Br)CCc1ccccc1Br (centres undefined)
inactive: [1] 3.95% | [2] -8.9% | [3] -2.95% | [4] -39.5% | [5] 19.9% | [6] 10.7%

C=C1C(=O)[C@@]23CC[C@@H]4[C@@]5(C)CCC[C@@]4(OC5=O)[C@@]2(C)CC[C@@H]1C3
active: [1] 92.1% | [2] 93.7% | [3] 93.8% | [4] 89.3% | [5] 93.3% | [6] 92.3%

O=[N+]([O-])c1cccc(/C=N\NS(=O)(=O)c2ccc(Cl)cc2)c1O
inactive: [1] -11.7% | [2] -13.3% | [3] -11.8% | [4] -2.3% | [5] -38.4% | [6] -5.9%

O=C(Nc1ccc(N=Nc2ccccc2)cc1)c1ccc(Cl)cc1
inactive: [1] -11.1% | [2] 2.3% | [3] 12.1% | [4] -60.1% | [5] 2.35% | [6] -7.95%

CCOC(=O)c1c(N)sc2c1C(C(=O)OCC)CC2 (centres undefined)
inactive: [1] -8.95% | [2] 7.1% | [3] -8.05% | [4] -0.8% | [5] 14.8% | [6] 19.9%

CCCCCCCCCCCCCCCCOCC(COP(=O)(O)OCC1OC(n2cc(CC)c(=O)[nH]c2=O)CC1O)OC(=O)CCCCCCCCCCCCCCC (centres undefined)
inactive: [1] -0.45% | [2] -5.55% | [3] 5.25% | [4] 3.15% | [5] -15.1% | [6] -65%

O=C(NCc1ccccc1)C(O)c1ccccc1 (centres undefined)
inactive: [1] 25.2% | [2] 4.8% | [3] -1.25% | [4] 0.6% | [5] 8.2% | [6] 12.7%

O=C(O)CC1CCC(CC(=O)O)CC1 (centres undefined)
inactive: [1] -9.5% | [2] -8.65% | [3] -5.25% | [4] -40.9% | [5] -12.7% | [6] -1.65%

Cc1ccc(/C=N/NS(=O)(=O)c2ccc(/C=C3\NC(=O)NC3=O)cc2)cc1
inactive: [1] -16.8% | [2] -6.1% | [3] -31.4% | [4] -6.55% | [5] -41.2% | [6] 1.75%

CN(C)c1ccc(N=Nc2ccc3nc[nH]c3c2)cc1
inactive: [1] -3.15% | [2] 6.65% | [3] 42% | [4] -6.1% | [5] -3.3% | [6] 26.5%

O=C1c2ccccc2C(=O)N1CCc1ccccn1
inactive: [1] 5.5% | [2] -6% | [3] 3.95% | [4] -27.1% | [5] -0.45% | [6] -22.9%

COc1ccc(OC)c(NC(=O)c2ccc(Cl)c(Cl)c2)c1
inactive: [1] -0.5% | [2] 14.3% | [3] 5.45% | [4] -9.25% | [5] 13.6% | [6] 0.85%

O=C(O)/C=C\C(=O)Nc1ccccn1
inactive: [1] -30.6% | [2] -43.8% | [3] -52.7% | [4] -2.65% | [5] -44.9% | [6] -21.4%

CN(C)C(=O)Nc1cccc(OS(=O)(=O)N(C)C)c1
inactive: [1] 5.4% | [2] 26.1% | [3] 23.2% | [4] -18.6% | [5] 22.9% | [6] 12.6%

COc1cc2c(cc1OC)C1=Cc3cc(OC)c(OC)cc3C(C)N1C=C2 (centres undefined)
inactive: [1] 6.15% | [2] -6.3% | [3] -26.6% | [4] -18.6% | [5] -23.9% | [6] -16.7%

CC1CCc2nc(N)nc(CC3CC(=O)NC(=O)C3)c2C1 (centres undefined)
inactive: [1] -2.75% | [2] -5.65% | [3] -8.7% | [4] -45.5% | [5] -12.8% | [6] -3.2%

CN(C)C(=O)C1(C)CC2CCC1C2 (centres undefined)
inactive: [1] -2.25% | [2] -15.3% | [3] -8.65% | [4] 13.9% | [5] 2.8% | [6] -0.75%

CCOc1ccc(NC(=O)C(Br)C(Br)C(=O)O)cc1 (centres undefined)
active: [1] 85.7% | [2] 98.5% | [3] 96.8% | [4] 95.4% | [5] 98.5% | [6] 94.6%

O=C(Nc1ccccc1)Nc1cc(C(F)(F)F)ccc1Cl
inactive: [1] 36% | [2] 18.6% | [3] 4.15% | [4] -10.2% | [5] 2.95% | [6] -17.1%

N=C1CCCC1C(=S)SCCC(N)=O (centres undefined)
inactive: [1] -11.8% | [2] -30.2% | [3] -51.5% | [4] 6.8% | [5] -30.8% | [6] 6.15%

C=C(NC(=O)C(C)NC(=O)OCc1ccccc1)C(=O)N1CCCC1C(=O)NC(C)C(=O)NC (centres undefined) (Cbz-A[Dha]PA-NHMe; configuration not given here)
inactive: [1] 3% | [2] -3.95% | [3] -5.05% | [4] 3.4% | [5] -4.35% | [6] -2.4%

CCCCCCCCCCCCCCCCOCC(COS(C)(=O)=O)OS(C)(=O)=O (centres undefined)
inactive: [1] 20% | [2] 2.15% | [3] 12.2% | [4] 33.3% | [5] 7.9% | [6] 1.5%

CCCCOc1c(Cl)cc(Cl)cc1-c1ccccc1
inactive: [1] 14.7% | [2] 9.6% | [3] 2.55% | [4] -18.2% | [5] 18.5% | [6] 2.25%

CN(C)S(=O)(=O)Oc1ccccc1N
inactive: [1] 5.9% | [2] -4.5% | [3] 20.9% | [4] 18.7% | [5] -5.15% | [6] 15.8%

CCC/C(=N/NC(=O)C(N)=O)C(CC)C(=O)CCC(=O)N(Cc1ccccc1)Cc1ccccc1 (centres undefined)
inactive: [1] -17.6% | [2] -15.6% | [3] -26.6% | [4] 10.8% | [5] -10.4% | [6] -21.3%

CC(=O)C1CCN(Cc2ccccc2)C1 (centres undefined)
inactive: [1] 3.75% | [2] 6.9% | [3] 7.15% | [4] -1.05% | [5] -12.7% | [6] -21.6%

Cc1c2ccn3c(=O)c4ccccc4cc3c2c(C)c2c1[nH]c1ccccc12
inactive: [1] 56.1% | [2] 15.2% | [3] 9.45% | [4] 16.7% | [5] 21.8% | [6] 26.6%

COC(=O)N/N=C/c1c[nH]c2ccccc12
inactive: [1] -5.15% | [2] -17.6% | [3] -9.65% | [4] -97% | [5] -17.4% | [6] -24.6%

c1ccc2cc(CNCCCCNCCCNCc3ccc4ccccc4c3)ccc2c1
inactive: [1] 63.8% | [2] 38.6% | [3] 62.3% | [4] 46.2%
active: [5] 85% | [6] 76.3%

Cc1cc(C=O)c(C)[nH]1
inactive: [1] 3.9% | [2] -3.55% | [3] -2.4% | [4] -11.2% | [5] 1.55% | [6] -4.4%

Cc1ccc2c(c1)-c1c3c(nn1C)-c1ccccc1SC3O2 (centres undefined)
inactive: [1] -0.35% | [2] -7.75% | [3] -13.1% | [4] -3.6% | [5] -5.75% | [6] 9.15%

CCOC(=O)C(C(C)=O)C(c1ccc(N(C)C)cc1)c1ccc(N(C)C)cc1 (centres undefined)
inactive: [1] 4% | [2] -4.35% | [3] -6.6% | [4] -2.4% | [5] 3.95% | [6] -3.4%

CCN(CC)C(=O)CNC(=O)C(c1ccccc1)c1ccccc1
inactive: [1] 4.25% | [2] -6.2% | [3] 1.4% | [4] -9.7% | [5] 6.35% | [6] -8.05%

COC(=O)C1CC2c3[nH]c4ccccc4c3CCN2C1 (centres undefined)
inactive: [1] -4.85% | [2] -8.25% | [3] -17.1% | [4] -11.4% | [5] -4.1% | [6] -10.5%

c1cc(-c2nnc(-c3ccncc3)s2)ccn1
inactive: [1] 6.2% | [2] -1.35% | [3] -9.25% | [4] 32.5% | [5] 14.5% | [6] -8.15%

COC1(C)CCC2(O)C(=O)OC3C(O)COC32O1 (centres undefined)
inactive: [1] -3.45% | [2] -4.9% | [3] 2.55% | [4] -1.3% | [5] -1.85% | [6] -4.55%

C/C=C/C(=O)OCCC#N
inactive: [1] -27.1% | [2] -2.3% | [3] 3.7% | [4] 14.7% | [5] -17.1% | [6] -8.85%

Clc1ccc(C(=C=C(c2ccccc2)c2ccccc2)c2ccc(Cl)cc2)cc1
inactive: [1] 33.7% | [2] 13.8% | [3] -4.4% | [4] 20.7% | [5] 5.55% | [6] 25.9%

CCCCOC(=O)NC(Nc1ccc(S(=O)(=O)Nc2ccc(OC)nn2)cc1)(C(F)(F)F)C(F)(F)F
inactive: [1] -8.25% | [2] -1.5% | [3] -10.1% | [4] 5% | [5] -9.55% | [6] 2.95%
